# Compounds with a hit are over-represented: about 1.3% of the library has one in this group of screens.
# ALOX12 inh – blocks human arachidonate 12S-lipoxygenase | P18054 | 580,000 tested, 1.1% active | AID 1671190 | purified 12hLO, xylenol orange hydroperoxide absorbance | Potency, µM (doses to about 108 µM), usual class: inhibitors
#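 Hydroperoxide product was detected by ferrous iron/xylenol orange as the 573 to 405 nm absorbance ratio. Arachidonic acid at 40 uM (final) was turned over for 30 min at room temperature by 150 nM human 12hLO, pH 7.0 Hepes buffer, after 15 min compound preincubation.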
# EPAC2 antagonist – blocks human EPAC2 exchange factor; Q8WZA2; EPAC2 GEF exchange of Rap1B-BODIPY-GDP, fluorescence; Potency, µM (top dose mostly 114 µM), most hits filed as inhibitors; 360,000 tested, 0.18% active; AID 720708; note: nearly all actives have a fitted effect of over 45% in size
# EPAC2 ag – activates human EPAC2 exchange factor. Q8WZA2. EPAC2 activation, biochemical qHTS; response scale: 100% = 6.5 mM cAMP response. Potency, µM (top dose mostly 154 µM), most hits filed as activators. 360,000 tested, 0.079% active; note: nearly all actives have a fitted effect of over 50% in size
#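 In this primary screen, activation is scored as increased exchange of BODIPY-GDP from Rap1B by 100 nM EPAC2, with 50 uM GDP as competitor. Signal is normalized to the 6.5 mM cAMP agonist control.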
# EPAC1 ag – activates human EPAC1 exchange factor | O95398 | EPAC1 agonist qHTS, biochemical assay; response scale: 100% = response to 6.5 mM cAMP | Potency, µM (titrated, usually from 154 µM), most hits filed as activators | 360,000 tested, 0.073% active | AID 720707; note: nearly all actives have a fitted effect of over 60% in size
#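 Multi-concentration qHTS readout: loss of Rap1B-bound BODIPY-GDP fluorescence driven by 100 nM EPAC1 with excess GDP (50 uM), monitored kinetically at room temperature; agonist response expressed relative to 6.5 mM cAMP.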
# EPAC1 antagonist – antagonists of human EPAC1; 360,000 tested, 0.14% active; O95398; EPAC1 GEF assay, Rap1b-BODIPY-GDP exchange fluorescence; Potency, µM (highest dose often 115 µM), most hits filed as inhibitors; AID 720709; note: nearly all actives have a fitted effect of over 50% in size
# USP1-UAF1 inh – blocks the human USP1/UAF1 deubiquitinase complex; O94782; recombinant USP1/UAF1, Ub-Rhodamine cleavage fluorescence; Potency, µM (doses to about 57.1 µM), hits mostly inhibitors; 390,000 tested, 0.23% active; AID 743255; note: nearly all actives have a fitted effect of over 60% in size
#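 USP1/UAF1 complex (1 nM) preincubated 15 min at room temperature with compound, then Ub-Rho substrate (150 nM final) added. Kinetic fluorescence at 480/540 nm over 6 reads at 60 s intervals; 50 mM HEPES pH 7.8, 0.5 mM EDTA, 0.1 mg/ml BSA, 1 mM TCEP, 0.01% Tween-20.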
# Hits are given with their value; i = inactive; ? = inconclusive; nt = not tested or not shown; [ ] = another dose, or the depositor's remark. Calls come from the whole dose curve; as a rule, active = well fitted curve in the direction sought with a large enough effect; inconclusive = small, poorly fitted or top-dose-only effect, or another doubt; inactive = no such curve, though single readings can be large; an effect the other way counts as inactive or inconclusive.
SMILES,ALOX12 inh,EPAC2 antagonist,EPAC2 ag,EPAC1 ag,EPAC1 antagonist,USP1-UAF1 inh
C[N+]12CCC(CC1)C(=C(c1ccccc1)c1ccccc1)C2,35µM,i,i,i,i,i
CCOC(=O)CCNC(=O)N1[C@H]2CC[C@@H]1c1cnc(C)nc1C2,i,nt,nt,nt,nt,nt
COc1ccc(CNC[C@H]2C[C@@H]3CCN2C[C@@H]3c2cc(-c3ccc(F)cc3)nn2C)cc1,i,nt,nt,nt,nt,nt
CC[C@H](C)/C=C(C)/C=C/C1=CC2=C(Cl)C(=O)[C@@](C)(OC(C)=O)C(=O)C2=CO1,nt,3.5µM,i,i,35µM,32µM
c1ccc(C2CNC2)cc1,i[12.5 µM],nt,nt,nt,nt,nt
CC(C)(C)c1ccc(O)c(N=Cc2c(O)ccc3ccccc23)c1,7.9µM,i,i,i,i,i
Cc1ccc(OCCn2cccc2/C=C2/C(=O)NC(=O)N(Cc3ccco3)C2=O)cc1,35µM,i,i,i,?,i
O=C1NC(=O)N(c2ccc(Cl)cc2)C(=O)/C1=C\c1ccc(Sc2nc3ccccc3[nH]2)o1,8.9µM,i,i,i,?,?
CC(C)c1ccc(NC(=O)N2C[C@H]3C[C@@H](C2)c2cccc(=O)n2C3)cc1,i,i,i,i,i,i
COc1cc(CN2CCNCC2)cc(OC)c1OC,6.3µM,i,i,i,i,i
CC(C)c1ccc(C(c2c(O)c3ccccc3oc2=O)c2c(O)c3ccccc3oc2=O)cc1,7.1µM,45µM,i,i,?,28µM
CCC(C)/C=C(C)/C=C/C1=CC2=C(Cl)C(=O)C(C)(OC(C)=O)C(=O)C2=CO1 (configuration not stated),nt,i,i,i,?,?
O=C(O)[C@@H]1CCN1,25µM,nt,nt,nt,nt,nt
O=C1NC(=O)N(c2ccccc2)C(=O)/C1=C/C=C/c1ccco1,?,i,i,i,i,i
CCC1CCC(=O)O1 (configuration not stated),i,nt,nt,nt,nt,nt
Cc1cc(/C=C2\C(=O)NC(=O)N(Cc3ccco3)C2=O)c(C)n1-c1ccc(O)cc1,35µM,i,i,i,?,i
Cc1ccc(NC(=O)N(Cc2ccc3c(c2)OCO3)C2CCN(Cc3ccccc3)CC2)cc1Cl,45µM,nt,nt,nt,nt,i
Nc1ccc2c3c(cccc13)-c1ccccc1-2,i,i,?,?,i,5.6µM
O=C1NC(=O)N(Cc2ccccc2)C(=O)/C1=C\C=C\c1ccco1,40µM,i,i,i,56µM,i
Cc1ccc(N2C(=O)NC(=O)/C(=C\C=C\c3ccco3)C2=O)cc1C,40µM,i,i,i,56µM,i
CCN(CC)C[C@H]1CN2CC[C@H]1C[C@@H]2CNC(=O)Nc1cccc(SC)c1,i,nt,nt,nt,nt,nt
O=C1NC(=O)C(=Cc2ccc(Sc3ccccc3)o2)C(=O)N1,?,i,i,i,i,i
COc1ccc(CC(=O)N2CCC3(CC2)c2nccn2-c2ccccc2CN3C)cc1,i,nt,nt,nt,nt,nt
COc1ccc(CN2CCNCC2)c(OC)c1OC,i,i,i,i,i,i
Nc1cccc2ccccc12,i,nt,nt,nt,nt,nt
SMILES,ALOX12 inh,EPAC2 antagonist,EPAC2 ag,EPAC1 ag,EPAC1 antagonist,USP1-UAF1 inh
CN1C(=O)/C(=C/c2ccc(Cl)s2)C(=O)NC1=S,4.5µM,i,i,i,i,i
Cc1c(C(c2ccc(F)cc2)c2c(O)c3ccccc3oc2=O)c(=O)n(-c2ccccc2)n1C (configuration not stated),?,i,i,i,i,i
CC(C)NC(=O)N1C[C@@H]2C[C@H](C1)c1ccc(C3CCCCC3)c(=O)n1C2,32µM,nt,nt,nt,nt,nt
O=C1NC(=O)N(Cc2ccco2)C(=O)/C1=C/C=C/c1ccco1,40µM,i,i,i,56µM,i
Cc1ccc(C(=O)NC[C@H]2C[C@@H]3CCN2C[C@@H]3c2cc(-c3cccs3)nc(C)n2)cc1,i,nt,nt,nt,nt,nt
O=c1oc2ccccc2c(O)c1C(c1ccc([N+](=O)[O-])cc1)c1c(O)c2ccccc2oc1=O,7.9µM,50µM,i,i,50µM,?
CC(C)CC(=O)N1[C@H]2CC[C@@H]1c1cnc(-c3ccc(F)cc3)nc1C2,i,nt,nt,nt,nt,nt
Cc1ccc(N2C(=O)NC(=O)/C(=C\C=C\c3ccco3)C2=O)cc1,i,i,i,i,?,i
Cn1cccc1/C=C1\C(=O)NC(=O)N(Cc2ccco2)C1=O,?,i,i,i,?,i
C=CCN1C(=O)/C(=C\c2ccc(N3CCOCC3)o2)C(=O)NC1=S,?,i,i,i,i,?
O=c1c2ccccc2sn1-c1ccc(Cl)cc1,0.25µM,?,i,i,i,i
Cc1ccc(-n2c(C)cc(/C=C3/C(=O)NC(=O)N(Cc4ccco4)C3=O)c2C)cc1,?,i,i,i,?,?
C=CCN1C(=O)/C(=C/c2ccc(Br)s2)C(=O)NC1=S,5.6µM,i,i,i,?,?
c1cc(-c2nnc(C3CNCC34CCOCC4)o2)ccn1 (configuration not stated),i,nt,nt,nt,nt,nt
